Among all 5,500 compounds or so, about 2,000 (36%) were called active. Another 18% or so got no clear call; they are omitted. Rule as the data show it: active = normalized growth mostly below about 0.91 (no sharp cut-off); inconclusive = no clear call, values can overlap the other calls; inactive = mostly above about 0.92. The list shows a part of the results.
Test: chemical genetic growth profiling, strain panel (AID 1159580);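 also: tested at 20 µM; growth read once vehicle control cultures reached saturation at 30 °C; 1 = growth at the plate median or of vehicle wells; lower values mean less growth of the strain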
Conditions: growth OD
[1] = S. cerevisiae deletion strains, locus YAL013W, strain DEP1, stronger effect = lower value
[2] = S. cerevisiae deletion strains, locus YDR150W, strain NUM1, stronger effect = lower value
[3] = S. cerevisiae deletion strains, locus YHR030C, strain SLT2, stronger effect = lower value
[4] = S. cerevisiae deletion strains, locus YJR075W, strain HOC1, stronger effect = lower value
[5] = S. cerevisiae deletion strains, locus YPL055C, strain LGE1, stronger effect = lower value
[6] = S. cerevisiae deletion strains, locus YPL241C, strain CIN2, stronger effect = lower value
[7] = S. cerevisiae deletion strains, locus YHR079C, strain IRE1, stronger effect = lower value
[8] = S. cerevisiae deletion strains, locus YJL095W, strain BCK1, stronger effect = lower value
[9] = S. cerevisiae deletion strains, locus YJR066W, strain TOR1, stronger effect = lower value
[10] = S. cerevisiae deletion strains, locus YLR113W, strain HOG1, stronger effect = lower value
[11] = S. cerevisiae deletion strains, locus YNL183C, strain NPR1, stronger effect = lower value
[12] = S. cerevisiae deletion strains, locus YOR231W, strain MKK1, stronger effect = lower value
[13] = S. cerevisiae deletion strains, locus YPL256C, strain CLN2, stronger effect = lower value

Measured: normalized growth

CC(=O)Nc1ccc(S(=O)(=O)NC2Cc3ccccc3C2)cc1
inactive: [1] 1.01 | S. cerevisiae deletion strains, locus YBR229C, strain ROT2, stronger effect = lower value 1.01 | S. cerevisiae deletion strains, locus YDL101C, strain DUN1, stronger effect = lower value 0.98 | [2] 0.949 | S. cerevisiae deletion strains, locus YEL061C, strain CIN8, stronger effect = lower value 1.01 | S. cerevisiae deletion strains, locus YGR078C, strain PAC10, stronger effect = lower value 1 | [3] 1.06 | S. cerevisiae deletion strains, locus YHR087W, strain rtc3, stronger effect = lower value 1 | S. cerevisiae deletion strains, locus YJR043C, strain POL32, stronger effect = lower value 1 | [4] 0.996 | S. cerevisiae deletion strains, locus YKL190W, strain CNB1, stronger effect = lower value 1.01 | S. cerevisiae deletion strains, locus YLR039C, strain RIC1, stronger effect = lower value 1.04 | S. cerevisiae deletion strains, locus YLR058C, strain SHM2 (second series), stronger effect = lower value 1.01 | S. cerevisiae deletion strains, locus YLR085C, strain ARP6, stronger effect = lower value 1.05 | S. cerevisiae deletion strains, locus YLR262C, strain YPT6, stronger effect = lower value 1.03 | S. cerevisiae deletion strains, locus YML094W, strain GIM5, stronger effect = lower value 1.02 | S. cerevisiae deletion strains, locus YMR219W, strain ESC1, stronger effect = lower value 1.01 | S. cerevisiae deletion strains, locus YMR263W, strain SAP30, stronger effect = lower value 0.994 | S. cerevisiae deletion strains, locus YNL153C, strain GIM3, stronger effect = lower value 1.02 | S. cerevisiae deletion strains, locus YNL298W, strain CLA4 (second series), stronger effect = lower value 1.04 | S. cerevisiae deletion strains, locus YNL322C, strain KRE1, stronger effect = lower value 1.01 | S. cerevisiae deletion strains, locus YNR030W, strain Alg12, stronger effect = lower value 1.03 | S. cerevisiae deletion strains, locus YOL006C, strain TOP1, stronger effect = lower value 1.08 | [5] 0.966 | [6] 1.02 | S. cerevisiae deletion strains, locus YPR135W, strain CTF4, stronger effect = lower value 1.02 | S. cerevisiae strains, strain wild type, stronger effect = lower value 1.01

CCCCS(=N)(=O)CCC(N)C(=O)O (stereo unspecified)
inactive: [1] 0.993 | S. cerevisiae deletion strains, locus YAL021C, strain ccr4, stronger effect = lower value 0.983 | S. cerevisiae deletion strains, locus YAL026C, strain drs2, stronger effect = lower value 1 | S. cerevisiae deletion strains, locus YAL030W, strain snc1, stronger effect = lower value 0.997 | S. cerevisiae deletion strains, locus YAL040C, strain CLN3, stronger effect = lower value 0.993 | S. cerevisiae deletion strains, locus YBL061C, strain skt5, stronger effect = lower value 0.999 | S. cerevisiae deletion strains, locus YBR009C, strain hhf1, stronger effect = lower value 1.02 | S. cerevisiae deletion strains, locus YBR023C, strain chs3, stronger effect = lower value 0.997 | S. cerevisiae deletion strains, locus YBR171W, strain sec66, stronger effect = lower value 0.999 | S. cerevisiae deletion strains, locus YBR231C, strain swc5, stronger effect = lower value 0.998 | S. cerevisiae deletion strains, locus YBR279W, strain paf1, stronger effect = lower value 0.993 | S. cerevisiae deletion strains, locus YCL011C, strain gbp2, stronger effect = lower value 0.988 | S. cerevisiae deletion strains, locus YCL016C, strain dcc1, stronger effect = lower value 1 | S. cerevisiae deletion strains, locus YCL061C, strain MRC1 (second series), stronger effect = lower value 0.997 | S. cerevisiae deletion strains, locus YCL061C, strain MRC1, stronger effect = lower value 0.993 | S. cerevisiae deletion strains, locus YCL069W, strain vba3, stronger effect = lower value 0.992 | S. cerevisiae deletion strains, locus YCR088W, strain abp1, stronger effect = lower value 0.992 | S. cerevisiae deletion strains, locus YDL005C, strain med2, stronger effect = lower value 0.984 | S. cerevisiae deletion strains, locus YDL040C, strain nat1, stronger effect = lower value 0.994 | S. cerevisiae deletion strains, locus YDR001C, strain nth1, stronger effect = lower value 0.99 | S. cerevisiae deletion strains, locus YDR069C, strain doa4, stronger effect = lower value 1.01 | S. cerevisiae deletion strains, locus YDR137W, strain rgp1, stronger effect = lower value 0.973 | [2] 1.01 | S. cerevisiae deletion strains, locus YDR159W, strain sac3, stronger effect = lower value 1.02 | S. cerevisiae deletion strains, locus YDR195W, strain ref2 0.994 | S. cerevisiae deletion strains, locus YDR297W, strain sur2, stronger effect = lower value 0.993 | S. cerevisiae deletion strains, locus YDR334W, strain swr1, stronger effect = lower value 0.987 | S. cerevisiae deletion strains, locus YDR335W, strain msn5, stronger effect = lower value 0.99 | S. cerevisiae deletion strains, locus YDR363W, strain ESC2, stronger effect = lower value 0.992 | S. cerevisiae deletion strains, locus YDR392W, strain spt3, stronger effect = lower value 0.976 | S. cerevisiae deletion strains, locus YEL003W, strain gim4, stronger effect = lower value 0.994 | S. cerevisiae deletion strains, locus YEL037C, strain rad23, stronger effect = lower value 0.99 | S. cerevisiae deletion strains, locus YEL061C, strain CIN8 (second series), stronger effect = lower value 0.99 | S. cerevisiae deletion strains, locus YER002W, strain NOP16, stronger effect = lower value 0.979 | S. cerevisiae deletion strains, locus YER015W, strain faa2, stronger effect = lower value 0.996 | S. cerevisiae deletion strains, locus YER016W, strain bim1, stronger effect = lower value 0.996 | S. cerevisiae deletion strains, locus YER111C, strain swi4, stronger effect = lower value 0.983 | S. cerevisiae deletion strains, locus YER155C, strain BEM2 (second series), stronger effect = lower value 1.01 | S. cerevisiae deletion strains, locus YFR010W, strain ubp6, stronger effect = lower value 0.999 | S. cerevisiae deletion strains, locus YGL167C, strain pmr1, stronger effect = lower value 1 | S. cerevisiae deletion strains, locus YGL173C, strain kem1, stronger effect = lower value 1 | S. cerevisiae deletion strains, locus YGL227W, strain vid30, stronger effect = lower value 0.984 | S. cerevisiae deletion strains, locus YGL240W, strain doc1, stronger effect = lower value 1.01 | S. cerevisiae deletion strains, locus YGL253W, strain hxk2, stronger effect = lower value 1 | S. cerevisiae deletion strains, locus YGR229C, strain SMI1, stronger effect = lower value 0.955 | S. cerevisiae deletion strains, locus YHR013C, strain ard1, stronger effect = lower value 0.979 | S. cerevisiae deletion strains, locus YHR027C, strain rpn1, stronger effect = lower value 0.99 | [3] 0.981 | [7] 0.98 | S. cerevisiae deletion strains, locus YHR142W, strain chs7, stronger effect = lower value 0.979 | S. cerevisiae deletion strains, locus YJL092W, strain hpr5, stronger effect = lower value 1 | S. cerevisiae deletion strains, locus YJL095W, strain BCK1 (second series), stronger effect = lower value 0.995 | [8] 0.983 | S. cerevisiae deletion strains, locus YJL115W, strain asf1, stronger effect = lower value 0.996 | S. cerevisiae deletion strains, locus YJL129C, strain trk1, stronger effect = lower value 0.986 | S. cerevisiae deletion strains, locus YJL154C, strain vps35, stronger effect = lower value 0.993 | S. cerevisiae deletion strains, locus YJL164C, strain tpk1, stronger effect = lower value 0.996 | S. cerevisiae deletion strains, locus YJL166W, strain qcr8, stronger effect = lower value 1 | S. cerevisiae deletion strains, locus YJL187C, strain SWE1, stronger effect = lower value 0.994 | [9] 0.9 | [4] 1 | S. cerevisiae deletion strains, locus YKL160W, strain elf1, stronger effect = lower value 0.997 | S. cerevisiae deletion strains, locus YKR026C, strain gcn3, stronger effect = lower value 0.986 | S. cerevisiae deletion strains, locus YKR091W, strain srl3, stronger effect = lower value 0.988 | S. cerevisiae deletion strains, locus YLL001W, strain dnm1, stronger effect = lower value 0.993 | S. cerevisiae deletion strains, locus YLL026W, stronger effect = lower value 0.993 | S. cerevisiae deletion strains, locus YLL041C, strain sdh2, stronger effect = lower value 0.988 | S. cerevisiae deletion strains, locus YLR027C, strain aat2, stronger effect = lower value 0.993 | [10] 0.99 | S. cerevisiae deletion strains, locus YLR221C, strain rsa3, stronger effect = lower value 0.986 | S. cerevisiae deletion strains, locus YLR258W, strain gsy2, stronger effect = lower value 1 | S. cerevisiae deletion strains, locus YLR262C, strain YPT6 (second series), stronger effect = lower value 0.998 | S. cerevisiae deletion strains, locus YLR320W, strain mms22, stronger effect = lower value 0.99 | S. cerevisiae deletion strains, locus YLR342W, strain FKS1, stronger effect = lower value 0.993 | S. cerevisiae deletion strains, locus YLR357W, strain rsc2, stronger effect = lower value 1 | S. cerevisiae deletion strains, locus YLR370C, strain arc18, stronger effect = lower value 0.99 | S. cerevisiae deletion strains, locus YLR384C, strain iki3, stronger effect = lower value 1.01 | S. cerevisiae deletion strains, locus YML120C, strain ndi1, stronger effect = lower value 0.983 | S. cerevisiae deletion strains, locus YMR058W, strain fet3, stronger effect = lower value 0.999 | S. cerevisiae deletion strains, locus YMR125W, strain sto1, stronger effect = lower value 0.99 | S. cerevisiae deletion strains, locus YMR129W, stronger effect = lower value 0.959 | S. cerevisiae deletion strains, locus YMR205C, strain PFK2, stronger effect = lower value 1.02 | S. cerevisiae deletion strains, locus YMR231W, strain pep5, stronger effect = lower value 0.997 | S. cerevisiae deletion strains, locus YMR307W, strain GAS1, stronger effect = lower value 1.01 | S. cerevisiae deletion strains, locus YNL071W, strain lat1, stronger effect = lower value 0.982 | S. cerevisiae deletion strains, locus YNL128W, strain TEP1, stronger effect = lower value 0.991 | S. cerevisiae deletion strains, locus YNL175C, strain NOP13, stronger effect = lower value 0.97 | [11] 0.929 | S. cerevisiae deletion strains, locus YNL197C, strain WHI3, stronger effect = lower value 0.94 | S. cerevisiae deletion strains, locus YNL209W, strain ssb2, stronger effect = lower value 0.991 | S. cerevisiae deletion strains, locus YNL224C, strain SQS1, stronger effect = lower value 0.986 | S. cerevisiae deletion strains, locus YNL248C, strain rpa49, stronger effect = lower value 0.991 | S. cerevisiae deletion strains, locus YNL322C, strain KRE1 (second series), stronger effect = lower value 0.998 | S. cerevisiae deletion strains, locus YNR049C, strain mso1, stronger effect = lower value 0.994 | S. cerevisiae deletion strains, locus YOR001W, strain rrp6, stronger effect = lower value 0.974 | S. cerevisiae deletion strains, locus YOR070C, strain gyp1, stronger effect = lower value 0.99 | S. cerevisiae deletion strains, locus YOR080W, strain dia2, stronger effect = lower value 0.99 | S. cerevisiae deletion strains, locus YOR083W, strain WHI5 (second series), stronger effect = lower value 0.95 | S. cerevisiae deletion strains, locus YOR083W, strain WHI5, stronger effect = lower value 1 | S. cerevisiae deletion strains, locus YOR106W, strain vam3, stronger effect = lower value 1.01 | [12] 0.988 | S. cerevisiae deletion strains, locus YOR265W, strain rbl2, stronger effect = lower value 0.989 | S. cerevisiae deletion strains, locus YOR270C, strain vph1, stronger effect = lower value 0.99 | S. cerevisiae deletion strains, locus YOR290C, strain snf2, stronger effect = lower value 0.949 | S. cerevisiae deletion strains, locus YPL051W, strain arl3, stronger effect = lower value 0.992 | [5] 0.999 | S. cerevisiae deletion strains, locus YPL078C, strain atp4, stronger effect = lower value 0.994 | S. cerevisiae deletion strains, locus YPL106C, strain sse1, stronger effect = lower value 0.991 | S. cerevisiae deletion strains, locus YPL240C, strain hsp82, stronger effect = lower value 0.998 | [6] 0.998 | [13] 0.988

CCSCCC(N)C(=O)O (stereo unspecified)
inactive: [3] 1.06 | [7] 1.05 | [8] 1.04 | [9] 1.01 | [10] 1.04 | [11] 1.02 | [12] 1.03 | [13] 1.05

Source: PubChem BioAssay AID1159580 (chemical genetic matrix, 2015)
